Experimental data taken from a collection of fitness landscapes (doi:10.1126/science.1257360).
In all, about 140,000 sequences were measured (“enrichment ratio after two sorts for PhoP signalling”: median about 0, highest 2% from about 11 on). The full list was thinned out, with the highest values kept by preference.

B1: PhoQ; a variant is named by its letters at X, in order, P23837 (parent)
chain: MKKLLRLFFPLSLRVRFLLATAAVVLVLSLAYGMVALIGYSVSFDKTTFRLLRGESNLFYTLAKWENNKLHVELPENIDKQSPTMTLIYDENGQLLWAQRDVPWLMKMIQPDWLKSNGFHEIEADVNDTSLLLSGDHSIQQQLQEVREDDDDAEMTHSVAVNVYPATSRMPKLTIVVVDTIPVELKSSYMVWSWFIYVLSANLLLVIPLLWVAAWWSLRPIEALAKEVRELEEHNRELLNPATTRELTSLVRNLNRLLKSERERYDKYRTTLTDLTHSLKTPLXXLQXXLRSLRSEKMSVSDAEPVMLEQISRISQQIGYYLHRASMRGGTLLSRELHPVAPLLDNLTSALNKVYQRKGVNISLDISPEISFVGEQNDFVEVMGNVLDNACKYCLEFVEISARQTDEHLYIVVEDDGPGIPLSKREVIFDRGQRVDTLRPGQGVGLAVAREITEQYEGKIVAGESMLGGARMEVIFGRQHSAPKDE

Variants of: B1
Test: enrichment ratio after two sorts for PhoP signalling (ratio (wild type AVST 3.29)); higher = more functional
Details: with PhoP (E. coli)

Variant | enrichment ratio
PSTY | ≤ 0.25
DPTW | ≤ 0.25
RMLN | ≤ 0.25
HIRM | ≤ 0.25
SECT | 24.6
IACT | ≤ 0.25
SRCT | ≤ 0.25
SLCT | 19.2
PLCT | ≤ 0.25
WLCT | ≤ 0.25
TECT | 5.22
SACT | 14
KYCT | ≤ 0.25
HEHS | ≤ 0.25
NPLN | ≤ 0.25
KDNG | ≤ 0.25
TGQY | 5.59
SYEM | ≤ 0.25
LFDK | ≤ 0.25
LFMM | ≤ 0.25
YGQR | ≤ 0.25
GELT | 11.2
GEGD | ≤ 0.25
GNTT | 2.98
GEAS | 9.56

Variant | enrichment ratio
GEAT | 14.1
GETT | 16.2
GEYI | ≤ 0.25
GEYT | 0.289
GENY | ≤ 0.25
GETA | ≤ 0.25
GEAY | 23.4
GEAA | 11.4
MCVP | ≤ 0.25
LYDV | ≤ 0.25
WERP | ≤ 0.25
FGLD | ≤ 0.25
WHSD | ≤ 0.25
PARG | ≤ 0.25
SKNV | ≤ 0.25
KDFC | ≤ 0.25
ATTG | 12
AICG | 8.42
ATMV | 9.43
ITCG | ≤ 0.25
ATMG | 16.2
ATIV | 8.37
ATVG | 6.86
TTTG | 7.1
ATPI | 8.1

Variant | enrichment ratio
ATCV | 15.4
YTTG | ≤ 0.25
ATCG | 16.1
HMVR | ≤ 0.25
PPPT | ≤ 0.25
HYAC | ≤ 0.25
MRCY | ≤ 0.25
ALEK | ≤ 0.25
QMAV | ≤ 0.25
HMTD | ≤ 0.25
LMTS | 0.708
YCYV | ≤ 0.25
SCYS | 0.535
QMGG | ≤ 0.25
LLQC | ≤ 0.25
ATCI | 12.5
ATNL | 5.25
ATPW | ≤ 0.25
ATHW | ≤ 0.25
ATGD | ≤ 0.25
ATCK | 3.27
ATMD | 27.9
ATMW | 26.9
ATYD | ≤ 0.25
ATPL | 5.31

Variant | enrichment ratio
ATCA | 5.9
ATCL | 18.6
WGSP | ≤ 0.25
HYYD | ≤ 0.25
WSIS | ≤ 0.25
ITGG | ≤ 0.25
MSAK | ≤ 0.25
EGWA | ≤ 0.25
DSML | ≤ 0.25
IFTF | ≤ 0.25
PWYL | ≤ 0.25
YTCW | ≤ 0.25
ADCW | ≤ 0.25
ATCW | 11.3
HMKN | ≤ 0.25
NKTY | ≤ 0.25
ANYI | ≤ 0.25
ANAY | 36.4
AKAY | 13.6
AQYI | ≤ 0.25
AIAY | 6.61
AHAY | 1.08
AQAY | 15.2
ANNY | 6.43
NQAY | ≤ 0.25

Variant | enrichment ratio
CPSL | ≤ 0.25
QEVG | ≤ 0.25
FDGF | ≤ 0.25
HSWS | ≤ 0.25
NKSN | ≤ 0.25
WFED | ≤ 0.25
WRFE | ≤ 0.25
IQAV | ≤ 0.25
NVMV | ≤ 0.25
KLCH | ≤ 0.25
WLCH | ≤ 0.25
SHCH | 16
GTCH | 4.08
TTCH | 15
STCH | 12.6
SHMH | 3
YTCH | 0.285
THCH | 5.09
ITCH | ≤ 0.25
CTCH | ≤ 0.25
SLCH | 11.6
DCLL | ≤ 0.25
YWMV | ≤ 0.25
YISQ | 0.456
YEYI | ≤ 0.25

Variant | enrichment ratio
RIQD | ≤ 0.25
APKL | ≤ 0.25
KTLD | ≤ 0.25
QTQN | ≤ 0.25
LCCT | ≤ 0.25
EDCL | ≤ 0.25
KEMG | ≤ 0.25
SLQL | 5.85
SMQL | 12.1
SGQL | 12
YTQL | ≤ 0.25
SQQL | 2.28
SAQL | 9.87
STQL | 17.1
SIQL | 13.1
NIQL | ≤ 0.25
KYQL | ≤ 0.25
QEQL | ≤ 0.25
QLRC | ≤ 0.25
KRKR | ≤ 0.25
YDDH | ≤ 0.25
EAQW | ≤ 0.25
TNNK | ≤ 0.25
TNTI | 15.8
TNIC | ≤ 0.25

Variant | enrichment ratio
TNTH | 1.01
TNTD | ≤ 0.25
TNTC | 11.6
TNTA | 10.1
TNTK | ≤ 0.25
TNTS | 13.4
WEHT | ≤ 0.25
FCPF | ≤ 0.25
IDMQ | ≤ 0.25
VSQK | ≤ 0.25
HKCQ | ≤ 0.25
AKCQ | 19.1
AWCQ | ≤ 0.25
TKCQ | 11.7
AICQ | 3.77
MKCQ | ≤ 0.25
PWVC | ≤ 0.25
HKCL | 3.32
MKCL | 16.5
TKCI | 10.8
GGMT | ≤ 0.25
TKCV | 30.6
TKCS | 13.2
KKCV | ≤ 0.25
KKCL | 1.66

Variant | enrichment ratio
TKCL | 14.6
TKCE | 7.83
AKCV | 3.07
MMCL | 4.1
SKMP | ≤ 0.25
GFDT | ≤ 0.25
WRTW | ≤ 0.25
DDAA | ≤ 0.25
ARFW | ≤ 0.25
KKAC | ≤ 0.25
SIAC | 13
KYAC | ≤ 0.25
AIAC | 19.1
GGAC | ≤ 0.25
VHAC | ≤ 0.25
NGAC | ≤ 0.25
SPAC | ≤ 0.25
AEFC | 6.7
AEYS | 1.65
AEAC | 43.5
TGAC | 11.4
MDLS | ≤ 0.25
WPPG | ≤ 0.25
LANA | ≤ 0.25
GFDD | ≤ 0.25

Variant | enrichment ratio
LCAI | ≤ 0.25
VLNL | ≤ 0.25
WIAC | ≤ 0.25
RIAC | ≤ 0.25
AKAC | 19.7
TIAC | 12.1
ADAC | 0.792
AAAC | ≤ 0.25
MYGT | ≤ 0.25
TEWY | 0.326
MPYR | ≤ 0.25
TTQQ | 21.5
LTQQ | ≤ 0.25
TTHP | ≤ 0.25
TTMQ | 30.4
GYMQ | ≤ 0.25
YTMQ | 0.469
YTHQ | ≤ 0.25
ITQQ | ≤ 0.25
TTHQ | 26.2
YIIQ | ≤ 0.25
QERY | ≤ 0.25
QQLY | ≤ 0.25
CLCR | ≤ 0.25
VMKE | ≤ 0.25

Variant | enrichment ratio
VTRG | ≤ 0.25
QNQF | ≤ 0.25
TTPI | 4.3
ITLT | ≤ 0.25
TTLA | 16.9
YTLS | 4.88
TTLS | 15.1
CTLS | ≤ 0.25
TTLT | 15.8
YTLA | 4.01
YTLT | ≤ 0.25
IYDI | ≤ 0.25
EDSR | ≤ 0.25
KMPM | ≤ 0.25
YVSD | ≤ 0.25
RQYR | ≤ 0.25
HAKY | ≤ 0.25
DMQN | ≤ 0.25
MLWE | ≤ 0.25
MNYI | 9.81
MNNY | 15.3
MNHF | 4.26
TNAY | 2.94
MNHP | ≤ 0.25
TNAQ | 4.37

Variant | enrichment ratio
MNAQ | 11.8
MNYY | ≤ 0.25
MNAY | 17
FVVQ | ≤ 0.25
PGYA | ≤ 0.25
ELDY | ≤ 0.25
TSCL | 19.6
NSCL | ≤ 0.25
GGCL | 8.88
SGDL | ≤ 0.25
SGCL | 15.6
FSCL | 8.2
TGCL | 22.4
RGCL | ≤ 0.25
CSCS | ≤ 0.25
SGGL | 6.41
KSCL | ≤ 0.25
CSCL | 16.1
PKNL | ≤ 0.25
TSYE | ≤ 0.25
RGSH | ≤ 0.25
NMFD | ≤ 0.25
IIHI | ≤ 0.25
LILE | ≤ 0.25
NHCE | ≤ 0.25

Variant | enrichment ratio
NSGM | ≤ 0.25
HPWS | ≤ 0.25
GNNL | 2.95
YHCL | ≤ 0.25
GNCL | 18.1
YSKR | ≤ 0.25
RNAK | ≤ 0.25
KKTM | ≤ 0.25
ATTM | 16.6
AITM | 23.3
ATPM | 0.758
ATWM | ≤ 0.25
GNTM | 1.94
ADTM | ≤ 0.25
ATTI | 13.7
ATTK | 10.4
GHTM | ≤ 0.25
ANTM | 44
ATTA | ≤ 0.25
GVVP | ≤ 0.25
QMYN | ≤ 0.25
EFPL | ≤ 0.25
KIKD | ≤ 0.25
EALR | ≤ 0.25
FKYT | ≤ 0.25

Variant | enrichment ratio
VDAS | ≤ 0.25
EAHV | ≤ 0.25
NFSK | ≤ 0.25
DNFH | ≤ 0.25
TKWF | 13.4
KSWF | ≤ 0.25
QPWF | ≤ 0.25
HKWF | ≤ 0.25
FQWF | ≤ 0.25
QRWF | ≤ 0.25
FFWF | ≤ 0.25
QGWF | 18.8
QKWF | 12.7
